In PubChem BioAssay:
Values without a mark were called inactive.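 How the source made its calls, unless noted: active means RAM network inhibition above 8.4% in each of two replicates, 3 SD over the compound average; inconclusive means above 8.4% inhibition in only one replicate; inactive means 8.4% inhibition or less in each replicate.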

assay: RAM pathway blockade in budding yeast – dse1pr::URA3 reporter, 5-FOA selection, pilot screen (AID 869;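 active means inhibition over a set limit, the all-compound mean plus 3 SD, in both replicate runs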;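 further: 0% = DMSO wells with no growth and 100% = 10 µM 1-NA-PP1 with full growth; RAM network block rescues cells from 5-FOA so hits raise OD615 growth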); conditions: S. cerevisiae dse1pr::URA3 5-FOA growth, OD615, 2 d; at 10 µM; hits give high values; strain carries analog-sensitive mutant Cbk1 kinase

SMILES	inhibition
O=C(Nc1ccncc1)c1ccccc1F	1.06%
COC(=O)C1C(=O)c2c([nH]c(C(=O)OC3CCCCCC3)c2C)CC1C (stereo not drawn)	1.3%
O=C1CCC(=O)N1c1ccc(CSc2nnnn2C2CCCCC2)cc1	-0.145%
Cc1ccc(C2CC(c3cccc(C)c3)n3ncnc3N2)cc1 (stereo not drawn)	0.45%
CCOc1cccc(NC(=O)c2ccc(S(=O)(=O)N(C)C)cc2)c1	0.83%
COc1ccc(C2N(c3ccc(OC)cc3)C(=O)C3CCCN32)cc1 (stereo not drawn)	0.67%
Fc1cccc(-c2cc3nc4c(c(N5CCC6(CC5)OCCO6)n3n2)CCCC4)c1	1.19%
O=C(COC(=O)C1CC(=O)N(C2CCCCC2)C1)c1ccc(F)cc1 (stereo not drawn)	0.95%
CCOC(=O)CSC(CC)C(=O)Nc1nnc(CC)s1 (stereo not drawn)	0.62%
CC(=O)c1cccc(NC(=O)Nc2cc3sccc3n2C)c1	0.69%
CN(C)S(=O)(=O)c1ccc(C(=O)Nc2ccc(F)cc2F)cc1	0.29%
Cc1ccc(C(=O)N2CCN(c3ccccc3)CC2)cc1C	0.13%
CC(=O)c1c(C)nc2ccc(Br)cc2c1C(=O)O	1.79%
COc1ccc(-c2nc(CS(=O)CC(=O)NCC3CCCO3)c(C)o2)cc1 (stereo not drawn)	-0.795%
Cn1cccc1Cc1nnc(SCC(=O)Nc2nccs2)n1CCc1ccccc1	1.12%
CCCC(=O)c1cc(F)c(N2CCN(S(=O)(=O)c3ccccc3)CC2)cc1C	3.01%
COc1ccccc1CNC(=O)c1cnc2ccccn2c1=O	0.36%
O=C(O)c1cccc(-n2cnnn2)c1	1.06%
Cc1oc(-c2ccc(Cl)cc2)nc1CS(=O)CC(=O)NCCN1CCCC1 (stereo not drawn)	1.06%
O=C(CCn1c(=S)[nH]c2ccccc2c1=O)N1CCOCC1	0.715%
CCCC(=O)C1=C(O)C(C(=O)OC)C(C)(C)CC1=Nc1ccccc1 (stereo not drawn)	0.685%
O=C(Nc1nccs1)c1cc(S(=O)(=O)N2CCCCC2)ccc1Cl	1.89%
COC(=O)Nc1c(C(=O)OC)cc(OC)c(OC)c1OC	-0.495%

assay: RAM signaling pathway blockade in yeast – S. cerevisiae, Pdr1DBD-CYC8 efflux-inhibited sensitized strain, primary screen (AID 1298);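 further: 0% = DMSO untreated cells without growth and 100% = 10 µM 1-NA-PP1 full growth; higher means more yeast growth rescued from 5-FOA killing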; conditions: S. cerevisiae cbk1-as DSE1-URA3 strain, 5-FOA growth OD615, 2 d; at 50 µM; hits give high values

SMILES	RAM network inhibition
COc1cc(Cl)c(S(=O)(=O)n2cnc(C)c2)cc1Cl	2.3%
O=C(CN1CCOc2ccccc21)NCc1ccccc1	2.11%
CC(C)CCNC(=O)CCS(=O)(=O)c1cccc2nonc12	4.52%
O=C1CC(c2ccc(S(=O)(=O)NCc3ccccc3)cc2)CN1 (stereo not drawn)	1.23%
CC(=O)c1ccc(NC(=O)CSC(C)C)cc1	0.37%
CCn1cc(C(=O)NCC2CCCO2)c2cc(OC)c(OC)cc2c1=O (stereo not drawn)	1.29%
COc1ccc(CNc2nc3c(c(=O)[nH]c(=O)n3C)n2Cc2ccccc2C)cc1	2.1%
Cc1cc(C)nc(NS(=O)(=O)c2ccc(Br)s2)c1	9.36%
CC(C)CCSc1nnc(Cn2c(=O)sc3ccccc32)n1C	4.4%
O=P(/C(=N/O)Sc1ccccc1)(N1CCOCC1)N1CCOCC1	4.34%
CC1(C)Cc2c(C#N)c(N)sc(=S)c2CO1	2.98%
CCOC(=O)N1CCN(C(=O)COc2ccc(Br)cc2)CC1	6.68%
COc1ccc(-c2nc(C(N)=O)c3[nH]c(=O)n(-c4ccccc4OC)c3n2)c(OC)c1	0.1%
O=C(Nc1nc(-c2ccccc2)cs1)c1cccs1	2.45%
CC(NC(=O)C1CCC1)c1ccc2c(c1)OCO2 (stereo not drawn)	0.83%
Cc1cc(N2C(=O)CC(Cc3ccccc3)C2=O)no1 (stereo not drawn)	2.8%
Cc1cc(C)n2nc3nc4c(cc3c2n1)CCCC4	3.01%
O=C(Nc1ccncc1)c1ccccc1F	0.96%
COC(=O)C1C(=O)c2c([nH]c(C(=O)OC3CCCCCC3)c2C)CC1C (stereo not drawn)	3.01%
O=C1CCC(=O)N1c1ccc(CSc2nnnn2C2CCCCC2)cc1	1.92%

SMILES	RAM network inhibition
Cc1ccc(C2CC(c3cccc(C)c3)n3ncnc3N2)cc1 (stereo not drawn)	4.74%
CCOc1cccc(NC(=O)c2ccc(S(=O)(=O)N(C)C)cc2)c1	6%
COc1ccc(C2N(c3ccc(OC)cc3)C(=O)C3CCCN32)cc1 (stereo not drawn)	-0.16%
Fc1cccc(-c2cc3nc4c(c(N5CCC6(CC5)OCCO6)n3n2)CCCC4)c1	-0.47%
O=C(COC(=O)C1CC(=O)N(C2CCCCC2)C1)c1ccc(F)cc1 (stereo not drawn)	2.97%
CCOC(=O)CSC(CC)C(=O)Nc1nnc(CC)s1 (stereo not drawn)	-0.27%
CC(=O)c1cccc(NC(=O)Nc2cc3sccc3n2C)c1	5.08%
CN(C)S(=O)(=O)c1ccc(C(=O)Nc2ccc(F)cc2F)cc1	2.9%
Cc1ccc(C(=O)N2CCN(c3ccccc3)CC2)cc1C	2.03%
CC(=O)c1c(C)nc2ccc(Br)cc2c1C(=O)O	1.15%
COc1ccc(-c2nc(CS(=O)CC(=O)NCC3CCCO3)c(C)o2)cc1 (stereo not drawn)	4.03%
Cn1cccc1Cc1nnc(SCC(=O)Nc2nccs2)n1CCc1ccccc1	2.48%
CCCC(=O)c1cc(F)c(N2CCN(S(=O)(=O)c3ccccc3)CC2)cc1C	3.18%
COc1ccccc1CNC(=O)c1cnc2ccccn2c1=O	2.45%
O=C(O)c1cccc(-n2cnnn2)c1	4.03%
Cc1oc(-c2ccc(Cl)cc2)nc1CS(=O)CC(=O)NCCN1CCCC1 (stereo not drawn)	8.14%
O=C(CCn1c(=S)[nH]c2ccccc2c1=O)N1CCOCC1	-0.13%
CCCC(=O)C1=C(O)C(C(=O)OC)C(C)(C)CC1=Nc1ccccc1 (stereo not drawn)	2.75%
O=C(Nc1nccs1)c1cc(S(=O)(=O)N2CCCCC2)ccc1Cl	4.88%
COC(=O)Nc1c(C(=O)OC)cc(OC)c(OC)c1OC	4.86%
